Compound activity as filed in PubChem BioAssay.
VP16 counter = counter-screen for ROR gamma inhibitors: Gal4-VP16 reporter | Drosophila S2 Gal4-VP16 UAS-luciferase, luminescence, 20 h | Potency, µM (doses to about 53.6 µM), most hits filed as inhibitors | 310,000 tested, 3.5% active;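 note: Gal4-VP16 expression switched on by copper sulfate through the metallothionein promoter; nearly all actives have a fitted effect of over 50% in size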
TDP1 cell CPT = growth inhibition of DT40 Tdp1-/-;hTDP1 cells with camptothecin (screen for TDP1 inhibitors) | chicken DT40 Tdp1-/-;hTDP1 cells + 20 nM CPT, ATP luminescence, 48 h | AID 686979 | 420,000 tested, 12% active | Potency, µM (titrated, usually from 46.2 µM), hits mostly inhibitors; note: nearly all actives have a fitted effect of over 55% in size
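Cell growth measured by CellTiter-Glo luminescence after a minimum 48 h, 37 C compound exposure with 20 nM CPT in Tdp1-knockout DT40 cells stably expressing hTDP1, seeded 400/well; qHTS titration format.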
TDP1 block = inhibitors of human tyrosyl-DNA phosphodiesterase TDP1; Q9NUW8; recombinant TDP1, AlphaScreen DNA substrate cleavage; Potency, µM (doses to about 130 µM), actives largely listed as inhibitors; 350,000 tested, 0.28% active; note: nearly all actives have a fitted effect of over 40% in size
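Enzyme-compound mixtures sat 15 min at room temperature, followed by a 5 min reaction with 15 nM final substrate and 10 min with AlphaScreen beads. Recombinant human Tdp1 was used at 1 nM final.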
TDP1 cell noCPT = qHTS for Inhibitors of human tyrosyl-DNA phosphodiesterase 1 (TDP1): qHTS in cells in absence of CPT | DT40 Tdp1-/- hTDP1 cells, no CPT, ATP luminescence, 48 h | Potency, µM (top dose mostly 46.2 µM), actives largely listed as inhibitors | 420,000 tested, 15% active | AID 686978, 2013; note: nearly all actives have a fitted effect of over 55% in size
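No-CPT arm: Tdp1-/-;hTDP1 DT40 cells (400/well) plus compounds, incubated ≥48 hr at 37 °C. Readout CellTiter-Glo luminescence.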
RORg inh = inhibitors of mouse ROR gamma transcriptional activity | P51450 | Drosophila S2 Gal4-RORgamma UAS-luciferase reporter, 20 h | Potency, µM (doses to about 53.6 µM), usual class: inhibitors | 310,000 tested, 5.4% active; note: nearly all actives have a fitted effect of over 60% in size
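Drosophila Schneider cells stably carrying a metallothionein-driven Gal4 DBD–ROR gamma fusion and a UAS-Photinus luciferase reporter were exposed to compound for 1 hr, then induced with copper sulfate (700 uM final) for 20 hr at ambient temperature before luminescence reading.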
Hits are given with their value; - = inactive; ? = inconclusive; . = no result shown; [ ] = another dose, or the depositor's remark. Compounds with a hit are over-represented: about 19% of the library has one in this group of screens. Calls come from the whole dose curve; as a rule, active = well fitted curve in the direction sought with a large enough effect; inconclusive = small, poorly fitted or top-dose-only effect, or another doubt; inactive = no such curve, though single readings can be large; an effect the other way counts as inactive or inconclusive.

SMILES	VP16 counter	TDP1 cell CPT	TDP1 block	TDP1 cell noCPT	RORg inh
CC(C)CN1C(=O)CN(S(C)(=O)=O)CC1(C)C(=O)NC(C)C (stereo unspecified)	.	-	.	-	.
O=C(CSc1nc2ccccc2c(=O)[nH]1)Nc1ccc(C(=O)O)cc1	-	-	50µM	-	-
COc1ccc(NC(=O)N2CCN(c3ccc([N+](=O)[O-])cc3)CC2)cc1OC	-	?	-	18µM	-
O=[N+]([O-])c1cc(S(=O)(=O)NCCN2CCOCC2)ccc1Sc1nnnn1-c1ccccc1	20µM	5.8µM	-	6.5µM	11µM
CCCCNc1ccc2c3c(cccc13)C(=O)N(CCCC)C2=O	-	26µM	.	21µM	-
O=C(O)c1ccc(/C=N/NC(=O)C2CC2(c2ccccc2)c2ccccc2)cc1 (stereo unspecified)	-	.	-	.	-
CCCN1C(=O)/C(=C/c2ccc(C)o2)SC1=Nc1ccc(OC)cc1	-	9.2µM	-	8.2µM	-
CSc1nc2c(c(=O)n1Cc1ccccc1)SC(C)C2 (stereo unspecified)	.	?	-	-	-[0.365 µM]
Cc1ccc2nc(SCC(=O)NCc3cccs3)c(C#N)cc2c1	-	-	-	-	-
O=C(CSc1nnc(-c2ccncc2)s1)Nc1ccccc1	-	-	-	-	-
CNc1nc(-c2ccccc2Cl)nc2ccccc12	-	-	.	-	-
CCOC(=O)c1sc(NC(=O)CN2CCN(c3ccccc3)CC2)nc1C	-	-	-	?	-
COc1ccc(/C=C2\Sc3ccc(C(=O)NCc4cccnc4)cc3N(C)C2=O)cc1OC	-[10 µM]	20.6µM	-	16.4µM	-
COC1C(O)CC(=O)OC(C)C/C=C/C=C/[C@@H](OC2CCC(N(C)C)C(C)O2)C(C)C[C@@H](CC=O)[C@@H]1O[C@H]1OC(C)[C@H](O[C@@H]2C[C@@](C)(O)C(O)C(C)O2)C(N(C)C)C1O (stereo partly specified)	-	?	-	?	-
COc1ccc(CCNC(=O)c2ccc3c(c2)N(Cc2cccc(C)c2)C(=O)c2ccccc2S3(=O)=O)cc1OC	.	8.2µM	-	11.6µM	.
CN(c1ccccc1)S(=O)(=O)c1cccc(C(=O)NCCc2ccc(O)c(O)c2)c1	-	8.2µM	-	12µM	-
COC(=O)c1ccc(N2CCOCC2)c(NC(=O)c2cc3ccccc3o2)c1	.	-	.	-	.
CCc1c(-c2ccc(Br)cc2)ncn1Cc1cccc(-c2ccccc2)c1	.	7.31µM	.	5.17µM	.
CCn1c(C(C)NC(C)=O)nc2ccccc21 (stereo unspecified)	-	-	-	-	-
Cc1ccc(NC2=NC(C(=O)Nc3ccc(C)c(C)c3)CC(=O)N2)cc1 (stereo unspecified)	-	-	-	-	-
Cc1ccc(S(=O)(=O)NCC(=O)N2CCCCC2)cc1	-	-	-	-	-
COc1ccc(/C=C/C(=O)c2ccc(Cl)cc2)c(OC)c1	-	-	-	18µM	-
CCOC(=O)C(C(=O)OCC)C(Nc1cccc(Br)c1)c1ccccc1 (stereo unspecified)	?	14.6µM	-	?	11.2µM
CC(C)(C)c1ccc(-n2ncc3c2CCCC3NC(=O)C2(C(N)=O)CC2)cc1 (stereo unspecified)	2.51µM	5.8µM	-	1.84µM	?
CN(C)c1ccc(C2CC(c3cccc(NS(C)(=O)=O)c3)=NN2C(=O)c2ccccc2)cc1 (stereo unspecified)	-	-	-	?	?
SMILES	VP16 counter	TDP1 cell CPT	TDP1 block	TDP1 cell noCPT	RORg inh
Cc1ccc(C)c(/C=N/Nc2ccccn2)c1	-	-	-	-	10µM
Cc1[nH]c(C)c(S(=O)(=O)N2c3ccccc3CC2C)c1C(=O)N1CCCCC1 (stereo unspecified)	-	-	-	-	-
Cc1ccc(S(=O)(=O)N(C)c2ccc(OCC(=O)Nc3nc(-c4ccccc4)cs3)cc2)cc1	-	16µM	-	13µM	-
CC(CC(=O)Nc1ccc2c(c1)c(=O)n(C)n2Cc1ccc(F)cc1)c1ccccc1 (stereo unspecified)	.	21µM	.	21µM	.
COC(=O)C1=C(O)C2(C(=O)O)CC(C(=O)OC)=C(O)C(C(=O)O)(C1)C2	-	-	.	10µM	-
O=c1c2ccccc2nc(-c2ccccc2)n1O	.	2.06µM	.	-	.
CCCCN(CC)CCNC(=O)c1nn(-c2ccc(OC)cc2)c(=O)c2c1c1ccccc1n2C	-	?	-	?	-
O=C(Nc1ccccc1C(F)(F)F)C1CCN(S(=O)(=O)c2ccccc2)CC1	.	-	.	-	.
Cc1ccc(-n2cc(CNCCCn3cccn3)c(-c3cccc(C)c3)n2)cc1	-	13µM	.	16µM	-
CC(=O)Nc1cccc(-c2ccnc3c2CC(C)(C(=O)NCCc2ccccc2)O3)c1 (stereo unspecified)	.	5.8µM	.	4.61µM	.
